The values below come from PubChem BioAssay.

Active and inactive are the calls of the source. Unless noted, the rule behind the calls is not given here.

The subject of experiment [1] is Wnt5a (protein binding on small-molecule microarray). Nature of the experiment: small molecules binding Wnt5a protein – biophysical, small-molecule microarray, 635/667 nm fluorescence, primary screen (AID 1142).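 Note: fluorescence read at 667 nm with signal to noise per printed feature.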 The following applies: 635 nm fluorescence, higher = more signal.
Experiment [2] can be described thus: ATP-based viability of Huh7 replicon cells – cell-based, CellTiter-Glo luminescence, basal, 48 h, cytotoxicity control for HCV replication inhibitor project, primary screen (AID 1143).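 Note: Huh7 hepatoma cells carrying a hepatitis C replication reporter with no stimulus; test concentration not given here.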 The following applies: higher = more signal, called active from +8 up or from −8 down.
Experiment [3] is described as follows: Pseudomonas biofilm growth suppression – PAO1 strain, BacTiter-Glo luminescence, LB-PBS, primary screen (AID 1144). The following applies: P. aeruginosa PAO1 biofilm, 12 h, higher = more signal.
A short description of experiment [4]: basal CRE-LacZ reporter activity in PC12 – cell-based, unstimulated, primary screen (AID 1145). Conditions: no forskolin, luminescence, 4.5 h, higher = more signal, called active from +8 up or from −8 down.
Experiment [5] can be described thus: forskolin-driven CRE-LacZ activity in PC12 – cell-based, CRE-LacZ reporter, forskolin-stimulated, primary screen (AID 1146).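 Note: PC12 cells with 6xCRE LacZ reporter stimulated by forskolin 10 µM; beta-galactosidase reporter signal reflecting CREB driven transcription.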 The following applies: luminescence, 4.5 h, higher = more signal, called active from +8 up or from −8 down.
Experiment [6] addresses Streptavidin (Streptomyces avidinii) (UniProt P22629). Nature of the experiment: compounds binding control protein streptavidin – biophysical, small-molecule microarray, 635/667 nm fluorescence, artefact control for SMM compound annotation, primary screen (AID 1147).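 Note: signal reflects streptavidin binding to arrayed compounds as a control protein.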 Conditions: higher = more signal.
Experiment [7] is described as follows: probe aInhba binding on compound microarray – biochemical, small-molecule microarray, 635/667 nm fluorescence, primary screen (AID 1148).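 Note: score merges 667nm spot fluorescence with signal-to-noise for antibody binding to printed compounds.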 The following applies: higher = more signal.
The target of experiment [8] is Torsin-1A (Homo sapiens) (UniProt O14656). Nature of the experiment: TOR1A wild-type binding on microarray – cell lysate, small-molecule microarray, lysate, 635/667 nm, primary screen (AID 1149). Conditions: COS7 hTOR1A-WT lysate, 635 nm fluorescence, higher = more signal.
Experiment [9] has the same target. The experiment is described as follows: torsin A mutant lysate binding on microarrays – cell lysate, small-molecule microarray, COS7 lysate, 635/667 nm fluorescence, primary screen (AID 1150).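 Note: score pools 667 nm emission and signal to noise measuring lysate protein binding.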 The following applies: COS7 hTOR1A mutant lysate, 635 nm fluorescence, higher = more signal.
Experiment [10] deals with Sonic hedgehog protein (Shh). Nature of the experiment: Sonic hedgehog microarray binding compounds – biochemical, small-molecule microarray, 635/667 nm fluorescence, primary screen (AID 1151).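 Note: Shh protein binding to compounds spotted on small-molecule microarray slides; score combines spot fluorescence intensity with signal-to-noise across triplicate slides.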 Conditions: 635 nm fluorescence, higher = more signal.

Chain of Streptavidin (Streptomyces avidinii) (P22629 whole entry, looked up): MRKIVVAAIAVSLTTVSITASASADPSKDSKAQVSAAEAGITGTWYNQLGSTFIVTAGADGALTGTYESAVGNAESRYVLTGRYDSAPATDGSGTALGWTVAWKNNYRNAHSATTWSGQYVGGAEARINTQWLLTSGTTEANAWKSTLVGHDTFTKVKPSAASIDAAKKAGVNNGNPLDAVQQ
Chain of Torsin-1A (Homo sapiens) (O14656 whole entry, looked up): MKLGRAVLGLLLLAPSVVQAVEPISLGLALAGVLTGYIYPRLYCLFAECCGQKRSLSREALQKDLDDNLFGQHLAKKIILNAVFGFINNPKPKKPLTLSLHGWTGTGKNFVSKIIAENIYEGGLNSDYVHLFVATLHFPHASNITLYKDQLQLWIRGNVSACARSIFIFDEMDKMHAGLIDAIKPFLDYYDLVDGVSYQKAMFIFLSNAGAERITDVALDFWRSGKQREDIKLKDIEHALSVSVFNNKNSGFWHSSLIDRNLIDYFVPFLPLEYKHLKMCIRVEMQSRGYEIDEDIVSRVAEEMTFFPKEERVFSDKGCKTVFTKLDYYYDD

As to `COCCCNC(=O)[C@]1(CCS(=O)(=O)c2ccccc2)N=C(c2ccc(OCCCO)cc2)O[C@@H]1c1ccccc1N=[N+]=[N-]`, the composite z-score in experiment [1] was 1.02; in experiment [6], 1.31; in experiment [7], -0.0907; with Torsin-1A (Homo sapiens) [8], 0.602; in the experiment with Torsin-1A (Homo sapiens) [9], 0.441; in experiment [10], -0.498. Also, the z-score in experiment [2] is -2.78 (inactive); in experiment [3], 2.09 (inactive); in experiment [4], 0.297 (inactive); in experiment [5], -1.27 (inactive).
Consider `C=CCN1C(=O)[C@@]2(O[C@@H](CCn3cc([C@H](O)c4ccccc4)nn3)[C@H]([Si](C)(C)c3ccc(OC)cc3)[C@H]2C)c2cc(N3CCC3=O)ccc21`, for which the composite z-score is -0.162 in experiment [1]; -0.101 in experiment [6]; -0.154 in experiment [7]; 0.195 in the experiment with Torsin-1A (Homo sapiens) [8]; 0.183 with Torsin-1A (Homo sapiens) [9]; -0.0053 in experiment [10]. For the same compound, the z-score in experiment [2] was -1.83 (inactive); in [3], -1.01 (inactive); in experiment [4], 17 (active); in experiment [5] it was -1.02 (inactive).
Take `O=C1OCCC=C[C@H]2OC34C=CCN(Cn5nnc6ccccc65)C(=O)[C@H]3N(CCCCCCO)C(=O)[C@@H]4C12` (stereo not given in full): the composite z-score is -0.512 in [1]; -1.12 in experiment [6]; -0.561 in experiment [7]; -0.103 in the experiment with Torsin-1A (Homo sapiens) [8]; -0.0648 with Torsin-1A (Homo sapiens) [9]; -0.643 in experiment [10]. The z-score in experiment [2] was 0.523 (inactive); in [3], 0.863 (inactive); in [4], 0.191 (inactive); in experiment [5], 0.0417 (inactive).
Regarding `COc1ccc([Si](C)(C)[C@@H]2[C@@H](CC(=O)N(CCO)Cc3ccccc3)O[C@]3(C(=O)N(Cc4cccc(N5CCOC5=O)c4)c4ccccc43)[C@H]2C)cc1`, the composite z-score in experiment [1] is -0.129; in [6], -0.121; in experiment [7], -0.176; with Torsin-1A (Homo sapiens) [8], 0.787; with Torsin-1A (Homo sapiens) [9] it was 0.347; in [10] it was 1.52. Further, the z-score in [2] was -5.47 (inactive); in experiment [3], -0.122 (inactive); in [4], 0.748 (inactive); in [5] it was -0.62 (inactive).
With `C[N+](C)(C)CCCC[C@@H]1NC(=O)[C@H]2C[C@@H](C(=O)NCCCCCCN)[C@@H](c3ccc(O)cc3)N2C1=O`, the composite z-score in experiment [1] is 0.408; in experiment [6], 0.859; in experiment [7], 0.108; with Torsin-1A (Homo sapiens) [8], 0.774; with Torsin-1A (Homo sapiens) [9], 0.545; in [10], -0.117. For the same compound, the z-score was -0.548 (inactive) in [2], 1.09 (inactive) in experiment [3], -0.528 (inactive) in experiment [4] and -1.1 (inactive) in experiment [5].
Take `CC1CC/C=C\[C@H]2OC34C=CCN(C(C)C)C(=O)[C@H]3N(CCCCCCO)C(=O)[C@@H]4C2C(=O)O1` (stereo not given in full): the composite z-score was -0.574 in [1]; -0.931 in [6]; -0.323 in [7]; -1.83 with Torsin-1A (Homo sapiens) [8]; -1.19 with Torsin-1A (Homo sapiens) [9]; -0.159 in [10]. In addition, the z-score in experiment [2] is -0.183 (inactive); in experiment [3], -1.31 (inactive); in [4], -0.342 (inactive); in experiment [5], -0.816 (inactive).
As to `CCOC(=O)C[C@H]1[C@H](OC(=O)Cc2ccc3c(c2)OCO3)[C@@H](NC(=O)Cc2ccc(OC)cc2)c2cc(OCCCO)ccc2N1C(=O)c1ccc2ccccc2n1`, the composite z-score in [1] was -0.223; in experiment [6], 0.0739; in experiment [7] it was -0.0547; with Torsin-1A (Homo sapiens) [8], 0.183; with Torsin-1A (Homo sapiens) [9], 0.714; in experiment [10], 0.492. Besides, the z-score was -0.823 (inactive) in experiment [2], -0.687 (inactive) in [3], 10.1 (active) in [4] and -1.24 (inactive) in [5].
Consider `C=CCOC(=O)[C@H]1[C@@H]2C(=O)O[C@@H](c3ccccc3)[C@@H](c3ccccc3)N2[C@@H](c2ccc(OCCOC(=O)[C@@H]3C[C@@H]4C(=O)N[C@@H](CCCCNC(C)=O)C(=O)N4[C@@H]3c3ccc(O)cc3)cc2)[C@]12C(=O)Nc1ccc(I)cc12`, for which the composite z-score in experiment [1] is 0.804; in [6], -0.139; in experiment [7], 0.225; with Torsin-1A (Homo sapiens) [8], 1.25; with Torsin-1A (Homo sapiens) [9] it was 1.15; in [10], 2.21. The z-score was -0.257 (inactive) in experiment [2], 0.272 (inactive) in [3], 0.143 (inactive) in experiment [4] and 0.236 (inactive) in experiment [5].
As to `COc1ccc(CCN2C(=O)[C@@]3(Cc4ccccc42)c2ccccc2C(=O)N(Cc2ccccc2OC)[C@H]3c2ccc(CO)cc2)cc1`, the composite z-score was -0.166 in [1]; -0.491 in [6]; -0.126 in experiment [7]; -0.194 in the experiment with Torsin-1A (Homo sapiens) [8]; -0.933 with Torsin-1A (Homo sapiens) [9]; -0.384 in experiment [10]. In addition, the z-score in [2] is -4.54 (inactive); in experiment [3], 0.0431 (inactive); in [4] it was 0.649 (inactive); in [5], -0.341 (inactive).
For `COc1ccc([Si](C)(C)[C@H]2[C@H](CCn3cc([C@H](O)c4ccccc4)nn3)O[C@@]3(C(=O)N(Cc4ccc(N5C(=O)c6cccc7cccc5c67)cc4)c4ccccc43)[C@@H]2C)cc1`, the composite z-score in experiment [1] is -0.21; in experiment [6] it was 0.618; in [7], -0.0791; with Torsin-1A (Homo sapiens) [8] it was -0.734; in the experiment with Torsin-1A (Homo sapiens) [9] it was -0.35; in experiment [10], 0.232. The z-score in experiment [2] was -2.02 (inactive); in experiment [3], -1.05 (inactive); in experiment [4], 1.02 (inactive); in [5], -0.715 (inactive).
Take `COc1ccc([Si](C)(C)[C@@H]2[C@@H](CC(=O)N3Cc4ccccc4C[C@H]3CO)O[C@]3(C(=O)N(Cc4cccc(N5C(=O)c6cccc7cccc5c67)c4)c4ccccc43)[C@H]2C)cc1`: the composite z-score came out at 0.51 in experiment [1]; 0.211 in [6]; 0.0091 in [7]; 0.786 in the experiment with Torsin-1A (Homo sapiens) [8]; 0.535 with Torsin-1A (Homo sapiens) [9]; 1.19 in experiment [10]. Besides, the z-score in experiment [2] is -4.1 (inactive); in [3], -0.194 (inactive); in experiment [4] it was 0.861 (inactive); in experiment [5], 0.838 (inactive).
For the compound `COC(=O)[C@@]1(Cc2ccc(F)cc2)[C@H]2c3cc(C(=O)N(C)C)n(CCc4ccc(O)c(OC)c4)c3C[C@H]2CN1C(=O)c1ccccc1`, the composite z-score was 2.23 in [1]; 0.637 in experiment [6]; 1.62 in [7]; 0.334 in the experiment with Torsin-1A (Homo sapiens) [8]; 0.234 in the experiment with Torsin-1A (Homo sapiens) [9]; -0.804 in experiment [10]. In addition, the z-score in [2] was 0.462 (inactive); in experiment [3], -0.0301 (inactive); in [4], 0.783 (inactive); in [5] it was 0.15 (inactive).
`CC(CO)N1C(=O)[C@@H]2[C@H]3C(=O)OCC=C[C@H]3OC23C=CCN(Cc2ccccc2)C(=O)[C@@H]13` (stereo not given in full): the composite z-score in experiment [1] was 0.0691; in experiment [6] it was -0.245; in [7], -0.21; in the experiment with Torsin-1A (Homo sapiens) [8], -1.32; with Torsin-1A (Homo sapiens) [9] it was -0.14; in experiment [10], -0.0627. For the same compound, the z-score in [2] was 0.0021 (inactive); in experiment [3], -1.11 (inactive); in experiment [4], -1.44 (inactive); in experiment [5], -1.08 (inactive).
In the case of `CC(C)N1CC=CC23O[C@@H]4C=CCOC(=O)[C@@H]4[C@H]2C(=O)N(CCCO)[C@@H]3C1=O` (stereo not given in full), the composite z-score is -0.26 in experiment [1]; -0.941 in experiment [6]; -0.182 in [7]; 1.12 in the experiment with Torsin-1A (Homo sapiens) [8]; 0.874 in the experiment with Torsin-1A (Homo sapiens) [9]; -0.182 in experiment [10]. For the same compound, the z-score in experiment [2] is -5.24 (inactive); in experiment [3], -2.47 (inactive); in experiment [4], -1.31 (inactive); in experiment [5], -0.931 (inactive).
